Laboratory results reported in PubChem BioAssay AID1259417 (TB Discovery Research, Infectious Disease Research Institute, 2018).
Screen size: about 1,100 compounds; about 760 (69%) were called active. How the calls were made is not given here. So high a share suggests a set chosen from earlier hits. The list shows a part of the results.

Experiment: M. tuberculosis growth inhibition, HTS (AID 1259417);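 further: bacteria grown with compound for 5 days at 37 °C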
Settings: stronger effect = higher value, concentration not given here
[1] = M. tuberculosis DsRed fluorescence growth inhibition
[2] = M. tuberculosis growth inhibition

| SMILES | inhibition [1] | inhibition [2] |
| --- | --- | --- |
| O=c1[nH]c(C=Cc2cccc3ccccc23)nc(O)c1[N+](=O)[O-] | 3.53% (inactive) | 9.27% |
| Clc1ccc(COc2ccc3ccccc3c2CNCc2cccnc2)c(Cl)c1 | 73.9% (active) | 65.8% |
| O=C(CC12CC3CC(CC(C3)C1)C2)Nc1ccc2ccccc2c1 | 99.1% (active) | 96.6% |
| O=C(Nc1ccc(F)c(Cl)c1)C12CC3CCC(CC(C3)C1)C2 | 100% (active) | 97.2% |
| CCOC(=O)c1c(NC(=O)c2cccc(OC(C)=O)c2)sc(CC)c1-c1ccccc1 | 2.11% (inactive) | -5.86% |
| COC(=O)CSc1nc2ccccc2nc1SCC(=O)OC | 11.6% (active) | 37.2% |
| COc1cccc(NC(=O)c2c(NC(=O)c3cccnc3)sc3c2CCC3)c1 | 92.4% (active) | 95.5% |
| O=C(C=Cc1cccc(C(F)(F)F)c1)Nc1cccc(C(F)(F)F)c1 | 25.5% (inactive) | 6.54% |
| CCOC(=O)C(/C=C(\C#N)C(=O)OCC)=C(/N)N1CCN(c2ccc(Cl)cc2)CC1 | 46% (active) | 46.9% |
| CCSc1ccc(CC(=O)Nc2nnc(-c3ccc4c(c3)OCCO4)o2)cc1 | 2.15% (inactive) | 7.09% |
| CC1=Nc2c(ccc3cccnc23)C1(C)C | 8.5% (active) | 35.9% |
| OC(COc1ccccc1Cl)CN1CCN(C(c2ccccc2)c2ccccc2)CC1 (centres undefined) | -4.97% (inactive) | -9.36% |
| COc1ccc(C(=O)C(CN2CCCCC2)c2ccccc2)cc1 (centres undefined) | 31.4% (active) | 66.8% |
| CCOc1cccc(C(=O)Nc2sc3c(c2C(N)=O)CCC3)c1 | -0.558% (inactive) | -34.5% |
| Cc1nc2c(-c3ccc(Cl)cc3)cnn2c(N)c1-c1ccccc1 | 13.8% (inactive) | -1.8% |
| Cc1[nH]c2ccccc2c1SCCNC(=O)c1cc2ccccc2oc1=O | 5.93% (inactive) | 16.9% |
| Cc1cc(Nc2cccc(Cl)c2)nc(NCc2ccccc2)n1 | 96.8% (active) | 90.6% |
| CCOC(=O)C(C)Sc1nnc(NC(=O)c2ccc(C)c([N+](=O)[O-])c2)s1 (centres undefined) | -5.3% (inactive) | 0.339% |
| O=c1cnnc(NN=Cc2cc(Br)ccc2O)[nH]1 | 100% (active) | 98.8% |
| COc1ccc(Cl)cc1NC(=O)C(C)N1CCN(C/C=C/c2ccccc2)CC1 (centres undefined) | -0.555% (inactive) | -22.8% |
| COC(=O)C(Oc1ccc2c(c1)oc(=O)c1cc(OC)ccc12)c1ccccc1 (centres undefined) | 27.2% (active) | 79.5% |
| CCOc1cc(CNC23CC4CC(CC(C4)C2)C3)ccc1OCc1cccs1 | 99.7% (active) | 95.9% |

| SMILES | inhibition [1] | inhibition [2] |
| --- | --- | --- |
| O=c1oc(-c2ccccc2Br)nc2sc3c(c12)CCCC3 | 99.7% (active) | 98.6% |
| CN(C)c1ccc(Nc2nc(-c3ccc(O)cc3O)cs2)cc1 | 36% (active) | 10.8% |
| O=C1c2cccc3cccc(c23)C(=O)N1CC1CCN(CC(O)COc2ccc3ccccc3c2)CC1 (centres undefined) | 37.2% (active) | 31.4% |
| Cc1c(Cc2ccccc2)c(NCCCO)n2c(nc3ccccc32)c1C#N | 97.8% (active) | 87.9% |
| Cc1ccc(S(=O)(=O)NC(=O)Oc2cccc3cccnc23)cc1 | -0.272% (inactive) | -10.4% |
| CCOC(=O)COc1ccc(S(=O)(=O)N2CCc3ccccc3C2)cc1 | 80.1% (active) | 96.9% |
| OC(COc1ccc2ccccc2c1)CN1CCCN(CC(O)COc2ccc3ccccc3c2)CC1 (centres undefined) | 37.5% (active) | 79.7% |
| O=C(c1cccc(Cl)c1)N1N=C(c2ccc(Cl)cc2)CC1(O)C(F)(F)F (centres undefined) | 7.75% (inactive) | 23.1% |
| FC(F)(F)c1cccc(-n2cc(-c3ccccc3)c3c(NCc4cccnc4)ncnc32)c1 | 4.11% (inactive) | -14% |
| CCCCCCCCOC(=O)c1c(CSC(=N)N)n(C)c2cc(Br)c(OC(C)=O)cc12 | 26.7% (inactive) | 4.13% |
| CCOC(=O)Cn1cc(C#N)c2cccc(CC)c21 | 14.1% (active) | 56.3% |
| c1ccc(Nc2nc(-c3ccccn3)cs2)cc1 | 88.2% (active) | 91.8% |
| CCc1ccc(Nc2nnc(SCC(=O)Nc3cccnc3Cl)s2)cc1 | 7.74% (inactive) | 23.1% |
| Oc1cccc(Nc2nc(NCc3ccccc3)c3ccccc3n2)c1 | -1.72% (inactive) | -16.1% |
| CCSc1ccc(C(=O)Nc2nnc(-c3ccco3)o2)cc1 | 83.8% (active) | 91.8% |
| Oc1ccc(CSc2ccccc2)c2cccnc12 | 29% (active) | 45.1% |
| O=C(COc1ccc2c(-c3ccccc3)cc(=O)oc2c1)OC1CCCCC1 | 11.7% (active) | 53.3% |
| CCn1c2ccccc2c2cc(CN3CCC(N4CCN(c5ccccc5)CC4)CC3)ccc21 | -3.76% (inactive) | -28% |
| O=C(CSc1nnc(-c2cccs2)o1)OC1CCCCC1 | 28.2% (active) | 52.1% |
| O=C1N(c2ccc3c(c2)OCCO3)C(c2ccccc2)C1(F)F (centres undefined) | 36.5% (active) | 75.8% |
| Cc1cccc(OCC(O)CN2CCN(C(c3ccccc3)c3ccccc3)CC2)c1C (centres undefined) | -6.14% (inactive) | -29.9% |
| COC(=O)C(C)Oc1ccc2c(=O)c(Oc3ccccc3Br)coc2c1 (centres undefined) | 59.3% (active) | 82.3% |

| SMILES | inhibition [1] | inhibition [2] |
| --- | --- | --- |
| O=S(=O)(Nc1cc(Br)c(O)c2ccccc12)c1ccc(F)cc1 | 3.24% (inactive) | -11.2% |
| CCOC(=O)C(C)Sc1ncnc2c1cnn2-c1ccc(F)cc1 (centres undefined) | 26.4% (active) | 87.2% |
| Cc1ccc(C(=O)Nc2ccc([N+](=O)[O-])cc2C)cc1I | 97.4% (active) | 83.2% |
| CCCOc1ccc(C2Oc3ccc(Br)cc3C=C2[N+](=O)[O-])cc1OC (centres undefined) | 10.3% (active) | 37.5% |
| Cc1ccc(-c2ccc(C=CC(=O)c3ccco3)o2)cc1 | 9.38% (inactive) | 20.8% |
| CS(=O)(=O)Nc1cccc(C2=NN(c3nc(-c4ccccc4)c4cc(Cl)ccc4n3)C(c3ccco3)C2)c1 (centres undefined) | 7.39% (inactive) | -23.7% |
| O=C(Oc1cccc2cccnc12)C(Cc1ccccc1)N1C(=O)C2C3CCC(C3)C2C1=O (centres undefined) | 99.8% (active) | 101% |
| COC(=O)CSc1ccc2c(N)c(C(=O)OC)sc2c1 | 43.5% (active) | 77.1% |
| COC(=O)c1c(NC(=O)c2cccc(OC)c2)sc2c1C(C(=O)OC)CC2 (centres undefined) | 1.52% (inactive) | -13.4% |
| CN(C)c1ccc(CNC23CC4CC(CC(C4)C2)C3)cc1 | 98.9% (active) | 95.5% |
| COc1ccc(C)c2sc(N(CCCn3ccnc3)C(=O)c3cccs3)nc12 | 51.2% (active) | 44.6% |
| Cc1ccc(NC(=O)c2ccc(OCC(=O)OC3CCCCC3)cc2)cc1 | 53.4% (active) | 78.1% |
| O=C(Nc1nnc(-c2cc(Cl)ccc2Cl)o1)c1ccc(Cl)s1 | -4.8% (inactive) | -10.4% |
| COC(=O)CSc1nnc(NC(=O)c2ccc(C(C)(C)C)cc2)s1 | 99.1% (active) | 98.3% |
| CCOC(=O)c1c(C)n(C)c2ccc(OC(C)C(=O)OC)cc12 (centres undefined) | 3.6% (inactive) | 19.3% |
| Cc1cc(OCCn2ccnc2)ccc1Cl | 89.5% (active) | 90.8% |
| Cc1ccccc1C(=O)Nc1sc(Cc2ccccc2)c(C)c1C(N)=O | -2.04% (inactive) | -9.31% |
| c1ccc(COc2ccccc2CNC23CC4CC(CC(C4)C2)C3)cc1 | 22.3% (inactive) | 3.79% |
| COCCCNC(=O)c1c(NC(=O)c2ccc(C(C)(C)C)cc2)sc2c1CCCC2 | 15.2% (inactive) | -1.37% |
| O=C(Oc1ccc(Cl)cc1)c1ccc(S(=O)(=O)c2ccc(Cl)cc2)cc1 | 55.3% (active) | 74.8% |
| Cc1ccc(Nc2nc(NCc3ccco3)c3ccccc3n2)cc1 | 69% (active) | 45.4% |
| COC(=O)CSc1ncnc2c1sc1nc3c(cc12)COC(C)(C)C3 | 48.1% (active) | -1.03% |

| SMILES | inhibition [1] | inhibition [2] |
| --- | --- | --- |
| CCCS(=O)(=O)c1nnnn1-c1cccc(OC)c1 | 101% (active) | 100% |
| O=S1(=O)C=CC2ON=C(c3ccc(Cl)cc3)C21 (centres undefined) | 100% (active) | 98.3% |
| CCOC(=O)CSc1ncnc2c1cnn2-c1ccc(C)cc1C | 39.4% (active) | 77.1% |
| O=C(C1CCN(c2nnc(-n3cccc3)s2)CC1)N1CCc2ccccc2C1 | 70.1% (active) | 84.1% |
| CC1CCc2c(sc3ncn(C(C)C(=O)OCc4ccccc4)c(=O)c23)C1 (centres undefined) | 6.46% (inactive) | 8.18% |
| Cc1ccc2c(c1)c1ncnc(N3CCc4ccccc4C3)c1n2C | 99.1% (active) | 100% |
| CC(=O)Oc1cc2c(cc1Cl)C1(CC(c3ccccc3Cl)O2)CC(C)(C)NC(=S)N1 (centres undefined) | -2.34% (inactive) | -4.82% |
| CCOC(=O)c1c(C)oc2ccc(OC(=O)c3cccs3)cc12 | -0.261% (inactive) | 2.41% |
| Cc1cc(Cl)ccc1NC(=O)CCc1ccc(S(=O)(=O)NCC(C)C)cc1 | 95.3% (active) | 83.6% |
| Cc1ccc(NC(=O)CSc2ccc(-c3ccccn3)nn2)cc1 | 89% (active) | 97.4% |
| Cc1ccc(C(=O)NCCC23CC4CC(CC(C4)C2)C3)cc1 | 100% (active) | 97.3% |
| COC(=O)COc1ccc2c(=O)c(-c3ccc(Cl)cc3)coc2c1 | 78.7% (active) | 94.8% |
| O=C(NCCc1ccc(F)cc1)NC12CC3CC(CC(C3)C1)C2 | 100% (active) | 96.2% |
| CC(C(=O)OCc1ccccc1)n1cnc2scc(-c3ccc(Br)cc3)c2c1=O (centres undefined) | -4.93% (inactive) | -4.92% |
| Cc1ccc(C)c(-c2nnc(NC(=O)C3COc4ccccc4O3)o2)c1 (centres undefined) | 66.1% (active) | 90% |
| CCC(=O)Nc1nnc(-c2ccc(C)cc2C)o1 | 0.727% (inactive) | 13.4% |
| COc1ccc(C2(CNC(=O)c3cc([N+](=O)[O-])cc([N+](=O)[O-])c3)CCCC2)cc1OC | 98.6% (active) | 94.9% |
| FC(F)(F)c1ccccc1Nc1nc(-c2ccccn2)cs1 | 90.1% (active) | 86.1% |
| CN(Cc1ccccc1)C(=S)NC(=O)c1cccs1 | 23.4% (active) | 33.4% |
| CC(C)(C)C(=O)Nc1nnc(-c2ccc(Br)cc2)o1 | 90.8% (active) | 84.1% |
| O=[N+]([O-])c1ccc(N2CCN(CCO)CC2)cc1NCCOc1cccc2ccccc12 | 10.3% (inactive) | -3.69% |
